Source: PubChem (several laboratories)
Hits are enriched below; roughly 0.9% of the tested compounds scored in any of these assays.
FadD28 FP inh: inhibitors of Mycobacterium tuberculosis FadD28 bisubstrate binding. inhibition, % at 12.5 µM. AID 588549. hit rate 0.22% among 360,000. FadD28 bisubstrate probe binding, fluorescence polarization; in the data active means inhibition above about 8.5%, passing the limit was not always enough; inconclusive means no clear call, values can overlap the other calls
Rv3671c inh: inhibits the M. tuberculosis serine protease Rv3671c; inhibition, % at 5.96 µM; hit rate 0.048% among 320,000; AID 2606; in the data active means inhibition above about 38%;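 further: extracellular domain of Rv3671c used as enzyme; 0% = enzyme with DMSO and 100% = no enzyme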
RecA intein inh: blocks M. tuberculosis RecA intein splicing; cell-free RecA intein splicing, fluorescence; inhibition, % (concentration not given with the values); hit rate 0.75% among 290,000; AID 2221; in the data active means inhibition above about 30%; inconclusive means no clear call, values can overlap the other calls;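 further: 0% = vehicle wells and 100% = reference inhibitor control wells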
Target sequence (P9WHJ3 whole entry, looked up): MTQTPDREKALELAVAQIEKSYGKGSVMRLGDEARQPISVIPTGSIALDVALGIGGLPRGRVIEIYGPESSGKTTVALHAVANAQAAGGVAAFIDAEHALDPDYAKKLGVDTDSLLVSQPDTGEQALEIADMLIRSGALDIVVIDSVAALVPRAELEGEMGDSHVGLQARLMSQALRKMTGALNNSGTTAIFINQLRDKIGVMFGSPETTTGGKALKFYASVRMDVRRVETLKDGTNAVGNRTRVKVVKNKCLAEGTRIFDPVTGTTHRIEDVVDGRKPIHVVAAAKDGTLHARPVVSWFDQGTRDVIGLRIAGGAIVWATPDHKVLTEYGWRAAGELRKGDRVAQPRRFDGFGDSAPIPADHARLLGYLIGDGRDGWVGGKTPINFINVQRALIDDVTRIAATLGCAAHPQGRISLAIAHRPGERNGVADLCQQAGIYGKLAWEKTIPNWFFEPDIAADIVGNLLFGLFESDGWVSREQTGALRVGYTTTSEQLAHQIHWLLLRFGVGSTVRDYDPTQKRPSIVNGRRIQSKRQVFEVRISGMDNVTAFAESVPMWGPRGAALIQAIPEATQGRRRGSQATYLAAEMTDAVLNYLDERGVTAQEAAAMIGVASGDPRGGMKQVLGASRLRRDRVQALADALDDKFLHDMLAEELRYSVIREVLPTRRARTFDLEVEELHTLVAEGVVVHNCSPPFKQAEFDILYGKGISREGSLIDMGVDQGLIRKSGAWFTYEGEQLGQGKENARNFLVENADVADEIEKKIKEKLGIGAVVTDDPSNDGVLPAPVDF
BioA inh: inhibitors of Mycobacterium tuberculosis BioA enzyme; purified M. tuberculosis BioA enzyme, plate reader; hit rate 0.096% among 360,000; AID 602481; inhibition, % at 9.99 µM; in the data active means inhibition above about 40%; inconclusive means no clear call, values can overlap the other calls
Mtb UGM inh: Mtb UDP-galactopyranose mutase inhibition; inhibition, % at 10 µM; purified UGM, fluorescence polarization probe displacement; AID 504406; hit rate 0.06% among 320,000; P9WIQ1; in the data active means inhibition above about 10%, passing the limit was not always enough; inconclusive means no clear call, values can overlap the other calls
TcdB GH inh: blocks C. difficile toxin B glycohydrolase activity. inhibition, % at 9.99 µM. TcdB glycohydrolase enzymatic assay, plate reader. hit rate 0.24% among 350,000. P18177. AID 652162; in the data active means inhibition above about 10%
An asterisk follows results filed as active; ? = inconclusive; · = not tested or not shown.

SMILES | FadD28 FP inh | Rv3671c inh | RecA intein inh | BioA inh | Mtb UGM inh | TcdB GH inh
O=C(NCCSCc1ccc(Cl)cc1Cl)c1ccc(CN2CCOCC2)cc1 | 43* | -3 | 5 | 1 | 1 | 1
COCc1cc(C)nc(OCC(=O)N/N=C/c2ccc(-c3cc([N+](=O)[O-])ccc3C)o2)c1C#N | 2 | 6 | -1 | 0 | 1 | ·
C[C@@H]1CN([C@@H](C)CO)C(=O)c2cc(NS(C)(=O)=O)ccc2O[C@@H](C)CCCCO[C@H]1CN(C)C(=O)Nc1ccc(C(F)(F)F)cc1 | · | · | · | · | · | 1
CN1CCCCN2[C@H](CO)[C@@H](c3ccc(C#Cc4ccccc4F)cc3)[C@H]2C1 | · | · | · | -1 | · | -1
CN(C(=O)c1ccc(S(=O)(=O)c2cccc(Cl)c2)c([N+](=O)[O-])c1)C1CCCCC1 | -2 | -1 | 35* | -1 | 1 | ·
CN(C)/C=C(\C#N)C(=O)Nc1ccc(O)cc1F | 0 | -3 | -1 | · | 1 | 19*
CCOc1cc(/C=N/NC(=O)c2cccnc2)ccc1OCC(N)=O | -1 | 0 | 3 | · | 0 | 4
CSCCC(NS(=O)(=O)c1cccs1)C(=O)NCc1ccc(C)cc1 (stereo not given) | -2 | -34 | -1 | -1 | -3 | 0
O=C(O)c1ccc(N/N=C/c2cn(Cc3ccc(F)cc3)c3ccccc23)cc1 | 18* | 15 | 5 | 6 | 1 | 0
CCC(=O)N1CCN(c2nc(CC)nc3sc4c(c23)CCCC4)CC1 | -3 | 4 | 1 | 17 | 1 | 1
N/C(=N\N=C/c1ccc(-c2ccc(O)c(C(=O)O)c2)o1)N[N+](=O)[O-] | 12* | -1 | -2 | 2 | 0 | ·
O=C(COc1ccc2ccc(=O)oc2c1)NCCN1CCOCC1 | -2 | · | · | 2 | · | 13*
C[C@@H]1CN([C@H](C)CO)C(=O)c2cccc(NS(=O)(=O)c3ccc(Cl)cc3)c2O[C@H]1CN(C)C(=O)Nc1ccc(C(F)(F)F)cc1 | · | · | · | 0 | · | 0
O=C(Cc1ccccn1)N[C@H]1CC[C@H](CCNC(=O)c2cc(Cl)cc(Cl)c2)O[C@@H]1CO | · | · | · | 3 | · | -1
COc1ccc2nc(SCC(=O)NN)cc(C)c2c1 | -2 | -13 | 42* | 0 | -1 | ·
O=c1[nH]c(=S)[nH]c(O)c1N=Nc1ccc(S(=O)(=O)N2CCOCC2)cc1 | 0 | 3 | -3 | · | 1 | 2
CCc1cccc2c(C(=O)CN3C(=O)NC4(CCCCCC4)C3=O)c[nH]c12 | 53* | -10 | · | -1 | -2 | 1
COc1ccc(CNC(=O)Cc2cn(C)c3ccccc23)c(OC)c1 | -1 | 1 | 0 | 1 | 2 | 28*
CCCCNC(=O)C1CCN(S(=O)(=O)N2CCOCC2)CC1 | 0 | 1 | -5 | 0 | 0 | 10*
Cc1cc(C)c(S(=O)(=O)Nc2ccc(C(=O)O)cc2)cc1S(=O)(=O)Nc1ccc(C(=O)O)cc1 | -3 | -6 | -1 | -1 | 11* | 0
CC(C)c1cn(CC[C@@H]2CC[C@@H](NS(=O)(=O)c3ccc(Cl)cc3)[C@H](CO)O2)nn1 | · | · | · | 0 | · | -1
CCOC(=O)c1sc2nc(OCCN3CCOCC3)cc(C)c2c1N | · | · | · | · | · | 12*
CC(=O)N(C)C[C@H]1Oc2ncc(-c3cccnc3)cc2C(=O)N([C@@H](C)CO)C[C@H]1C | · | · | · | -14 | · | 0
CO[C@H]1CN(C)C(=O)c2cc(NC(=O)Nc3cc(F)ccc3F)ccc2OC[C@@H](C)N(C)C[C@@H]1C | · | · | · | 2 | · | 0
CC1CCN(CCCn2c(=S)[nH]c3c(sc4ccccc43)c2=O)CC1 | -3 | 6 | 27 | 2 | 0 | 11*
SMILES | FadD28 FP inh | Rv3671c inh | RecA intein inh | BioA inh | Mtb UGM inh | TcdB GH inh
O=c1[nH]c2cc(O)ccc2c2ccccc12 | -4 | · | · | 0 | · | 10*
O=C(O)c1cc(N/N=C/c2cccc3ccccc23)ccc1Cl | 3 | 14 | 2 | 0 | -1 | -1
Oc1ccc(Nc2nc(-c3ccc(O)cc3)cs2)cc1 | 0 | 12 | 34* | · | 3 | ·
Cc1ccccc1C1CC(=O)Oc2cc(O)ccc21 (stereo not given) | 13* | · | · | -6 | · | ·
O=C1/C(=C/c2cccnc2)SC(=NCc2ccccc2)N1Cc1ccccc1 | 0 | -6 | -2 | · | -1 | 10*
N#C/C(=C\c1cccs1)c1nc2ccccc2[nH]1 | -5 | -13 | -2 | -1 | 0 | ·
O=C(Cc1ccccc1)N1CC(=O)N2[C@H](C1)[C@H](c1ccc(C#CCc3ccccc3)cc1)[C@@H]2CO | · | · | · | · | · | 1
COc1ccccc1-n1c(SCC(=O)O)nc2c(sc(=S)n2-c2ccc(Cl)c(C)c2)c1=O | -2 | -7 | -49 | 1 | 1 | 13*
CCOC(=O)C1CCCN(C(=O)c2cc(Nc3ccc(OC)cc3)nc3ccccc23)C1 (stereo not given) | 22* | 7 | 0 | 1 | -1 | ·
COc1cc(N)c(Cc2nccc3cc(OC)c(OC)cc23)cc1OC | -3 | 11 | 46* | · | 4 | -3
CCOc1cc(/C=N\n2nnnc2N)ccc1O | -3 | -1 | -3 | 1 | 2 | 23*
C[C@@H]1CN([C@@H](C)CO)C(=O)c2cc(NC(=O)CCN3CCOCC3)ccc2O[C@H]1CN(C)S(=O)(=O)c1cn(C)cn1 | · | · | · | -2 | · | -1
COc1ccccc1S(=O)(=O)N[C@@H]1CC[C@@H](CC(=O)N2CCOCC2)O[C@H]1CO | · | · | · | -3 | · | -1
CCOC(=O)N1CCN(S(=O)(=O)c2ccc(C(=O)NNc3nc4c(C)cc(C)cc4s3)cc2)CC1 | 15* | 0 | -5 | -1 | 5 | 1
CCc1nnc(NC(=O)c2nc(Cl)ccc2Cl)s1 | -2 | · | 8 | -3 | 0 | 1
CN(C)CC(=O)N1CC[C@@H]2[C@H]1c1cc(-c3ccccc3)ccc1N(C)[C@H]2CO | · | · | · | 10 | · | 12*
COc1ccc(CN(C)C[C@@H]2OCCCC[C@@H](C)Oc3ccc(NC(=O)NC(C)C)cc3C(=O)N([C@@H](C)CO)C[C@@H]2C)cc1 | · | · | · | -1 | · | 1
COc1ccc(C(=O)NCCc2c[nH]c3ccccc23)cc1S(=O)(=O)N1CCOCC1 | 8.4* | 2 | -2 | -1 | 1 | ·
CC(=O)/C(=C/c1ccccc1)C(=O)Nc1ccccc1C | -2 | -3 | -1 | -1 | -1 | 1
Cc1ccccc1-c1nc2cc(Cl)ccc2c(=O)o1 | -6 | 7 | -4 | · | -2 | 0
O=c1[nH]c(/C=C\c2ccc(O)cc2)nc(O)c1[N+](=O)[O-] | 0 | -2 | 0 | -1 | 4 | 16*
CCCCCCCCCCCCCCCC(O)C[N+](C)(C)CCO (stereo not given) | 35* | · | · | · | · | 1
CCC(=O)Nc1cccc(-n2nnnc2SCC(=O)c2ccc(C)c(C)c2)c1 | 11* | -35 | 1 | · | -1 | 0
COc1ccc(CNc2ncnc3c2[nH]c2cc(OC)c(OC)cc23)cc1 | 10* | 16 | -1 | -1 | 1 | -1
CS(=O)(=O)C1=C(O)C(=O)N(c2ccccc2)C1c1ccccc1 (stereo not given) | -2 | 4 | -2 | -3 | 3 | ·
COCCNc1oc(/C=C/c2ccccc2)nc1C#N | 1 | -3 | -54 | · | 2 | 12*
